Compound activity deposited in PubChem by The Scripps Research Institute Molecular Screening Center.
TLR4 MyD88 comp: inhibitors of human TLR4-MyD88 binding; O00206+Q99836; HeLa CL3-4 TLR4/MyD88 BLA complementation, FRET ratio; inhibition, % at 8.4 µM; 200,000 compounds, 0.18% hits; AID 861; in the data active = inhibition above about 25%;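 also: 0% = vehicle and 100% = reference inhibitor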
ABHD5-PLIN5 inh: ABHD5-PLIN5 protein interaction inhibition | Split G. princeps luciferase complementation, luminescence, 4 h | 360,000 compounds, 0.78% hits | inhibition, % at 4 µM | AID 602281;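 active = inhibition above the mean inhibition across every tested compound plus 3 SD, cut at about 22% in these data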;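 also: 0% = DMSO only wells and the 100% control is not disclosed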
Target sequence (Q00G26 whole entry, looked up): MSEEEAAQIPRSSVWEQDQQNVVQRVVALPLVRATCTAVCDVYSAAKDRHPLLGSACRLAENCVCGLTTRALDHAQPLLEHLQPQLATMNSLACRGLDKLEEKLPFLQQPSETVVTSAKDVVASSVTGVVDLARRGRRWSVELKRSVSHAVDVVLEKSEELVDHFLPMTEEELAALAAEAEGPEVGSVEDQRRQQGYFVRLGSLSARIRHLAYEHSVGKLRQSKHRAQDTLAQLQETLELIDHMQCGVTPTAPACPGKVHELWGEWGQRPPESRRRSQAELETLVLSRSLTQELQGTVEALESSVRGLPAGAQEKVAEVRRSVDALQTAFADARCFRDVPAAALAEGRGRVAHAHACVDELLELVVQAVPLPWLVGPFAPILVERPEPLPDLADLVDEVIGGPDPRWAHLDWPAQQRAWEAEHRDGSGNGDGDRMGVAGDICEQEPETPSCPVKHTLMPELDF
Target sequence (Q8WTS1 whole entry, looked up): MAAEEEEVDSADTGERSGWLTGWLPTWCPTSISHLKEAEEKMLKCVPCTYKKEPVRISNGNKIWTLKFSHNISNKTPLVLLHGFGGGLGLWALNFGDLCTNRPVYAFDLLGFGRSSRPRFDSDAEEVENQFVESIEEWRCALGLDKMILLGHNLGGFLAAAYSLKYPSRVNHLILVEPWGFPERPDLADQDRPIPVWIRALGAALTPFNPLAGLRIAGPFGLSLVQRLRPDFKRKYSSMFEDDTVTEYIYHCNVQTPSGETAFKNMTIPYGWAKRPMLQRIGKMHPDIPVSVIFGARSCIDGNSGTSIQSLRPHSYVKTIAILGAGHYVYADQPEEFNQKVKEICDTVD
TLR9-MyD88 inh: inhibitors of human TLR9-MyD88 binding; inhibition, % at 4.98 µM; 340,000 compounds, 0.21% hits; CHO BLA complementation TLR9-MyD88, CCF4 FRET ratio; AID 504734; Q9NR96+Q99836;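 active = inhibition above the mean over all tested compounds plus 3 SD, cut at about 21% in these data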;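 also: 0% = DMSO only wells and 100% = clavulanate BLA inhibitor control wells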
rCAG binder: binds r(CAG) RNA repeats. r(CAG) RNA repeat, TO-PRO-1 dye displacement fluorescence. AID 651821. 370,000 compounds, 1.3% hits. inhibition, % at 3 µM;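 active = inhibition above the plate cutoff, the mean of all test compounds on that plate plus 3 SD, cut at about 35% in these data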;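 also: 0% = DMSO alone and 100% = 100 µM mitoxantrone as full dye displacement; higher means more dye released from RNA so lower well fluorescence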
NOD2-RIPK2 inh: NOD2-RIPK2 protein interaction inhibition | CHO BLA complementation NOD2-RIPK2, CCF4 ratio | inhibition, % at 4.98 µM | 360,000 compounds, 0.38% hits | AID 624267; in the data active = inhibition above about 21%;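 also: 0% = vehicle only and 100% = reference blocker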
PRMT1 inh: blocks human protein arginine methyltransferase 1 | Q99873 | recombinant PRMT1, activity-based probe fluorescence polarization | inhibition, % at 2.79 µM | 370,000 compounds, 1.3% hits | AID 652257;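 active = inhibition above about 21% made by adding two undisclosed values, limit read from the data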
NOD2-RIPK2 conf: NOD2-RIPK2 interaction inhibition confirmed; shares compounds with NOD2-RIPK2 inh; CHO cells, NOD2-RIPK2 BLA complementation, CCF4 FRET; inhibition, % at 4.98 µM; 1,200 compounds, 70% hits; AID 624370;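 active = mean inhibition across replicates above a set limit taken from the earlier primary screen, cut at about 21% in these data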;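 also: 0% = DMSO-only wells and the high end = clavulanate BLA-blocked wells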
NOD2 BLA counter: hits BLA reporter in NOD2-RIPK2 inhibitor counterscreen. shares compounds with NOD2-RIPK2 inh. CHO BLA reporter, CCF4 FRET ratio. inhibition, % at 4.98 µM. 1,200 compounds, 57% hits. AID 624371;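 active = mean inhibition above the low-control mean inhibition plus three low-control SD, cut at about 11% in these data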;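 also: 0% = DMSO only wells and 100% = clavulanate high control wells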
rCAG bind conf: r(CAG) RNA repeat binding, confirmation | shares compounds with rCAG binder | TO-PRO-1 dye displacement fluorescence | inhibition, % at 3 µM | 4,300 compounds, 70% hits | AID 652065;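 active = inhibition above a per-plate cutoff, the mean inhibition of sample wells plus 3 SD, cut at about 35% in these data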;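 also: loss of TO-PRO-1 fluorescence as compound displaces dye from 1x1 AA loop RNA; 0% = DMSO only wells and 100% = 100 µM mitoxantrone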
DNA CAG counter: counter-screen for rCAG RNA binders: DNA CAG dye complex inhibitors; AID 652068; d(CAG) DNA oligo TO-PRO-1 dye displacement, fluorescence; shares compounds with rCAG binder; 4,300 compounds, 94% hits; inhibition, % at 3 µM;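 active = inhibition above its plate's cutoff, the mean test-well inhibition plus 3 SD, cut at about 4.8% in these data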;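 also: 0% = DNA dye mix with DMSO and 100% = 100 µM mitoxantrone; hits displace the dye from DNA and so lower well fluorescence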
Numbers without * were called inactive. Rows were chosen to be rich in hits. Some 3.3% of all compounds tested hit in one or more screens of this group.

For NC(=S)NNc1ccc(Cl)c(Cl)c1 the results were ABHD5-PLIN5 inh -12, TLR9-MyD88 inh -2, rCAG binder 0, NOD2-RIPK2 inh 0 and PRMT1 inh 12.
Screening O=C(Nc1ccccc1)C1=C[C@@H](c2ccc(C(F)(F)F)cc2)C[C@@H](OCc2ccc(CO)cc2)O1 returned TLR4 MyD88 comp -1, ABHD5-PLIN5 inh 0, TLR9-MyD88 inh -4, rCAG binder 9, NOD2-RIPK2 inh 22*, PRMT1 inh 6, NOD2-RIPK2 conf 0 and NOD2 BLA counter 4.
Screening COCC(=O)O[C@]1(CCN(C)CCCc2nc3ccccc3[nH]2)CCc2cc(F)ccc2[C@@H]1C(C)C returned ABHD5-PLIN5 inh 4, TLR9-MyD88 inh -10, rCAG binder 1, NOD2-RIPK2 inh 25*, PRMT1 inh 0, NOD2-RIPK2 conf 20 and NOD2 BLA counter -3.
For Cc1ccc(Cl)cc1NC(=O)c1cc(NC(=O)CCCC(=O)O)ccc1N1CCCCC1 the results were ABHD5-PLIN5 inh 3, TLR9-MyD88 inh 2, rCAG binder 51*, NOD2-RIPK2 inh 2, PRMT1 inh -1, rCAG bind conf 56* and DNA CAG counter 18*.
`COc1ccccc1-c1nnc(Nc2nc3c(OC)cccc3s2)o1` gave TLR4 MyD88 comp 15, ABHD5-PLIN5 inh 5, TLR9-MyD88 inh 18, rCAG binder 53*, NOD2-RIPK2 inh 26*, PRMT1 inh 1, NOD2-RIPK2 conf 19, NOD2 BLA counter 3, rCAG bind conf 58* and DNA CAG counter 20*.
Screening Cc1cc2c(cc1C)-n1nnnc1C(N1CCN(c3ccccn3)CC1)C(c1ccc3c(c1)OCO3)=N2 (centres undefined) returned ABHD5-PLIN5 inh -2, rCAG binder 7, NOD2-RIPK2 inh 2 and PRMT1 inh 0.
CN(C)c1ccc(C(=O)c2ccc(O)cc2O)cc1 was read as TLR4 MyD88 comp -5, ABHD5-PLIN5 inh -10, TLR9-MyD88 inh -2, rCAG binder 3, NOD2-RIPK2 inh 4 and PRMT1 inh -5.
`CCn1c2ccccc2c2cc(/C=N/n3c(C)nnc3C)ccc21` gave TLR4 MyD88 comp -5, ABHD5-PLIN5 inh -10, TLR9-MyD88 inh -2, rCAG binder -6, NOD2-RIPK2 inh -7 and PRMT1 inh 2.
`O=C(NCc1ccccc1)C(c1ccncc1)n1c(=O)c(-c2ccccc2)nc2ccccc21` (centres undefined) gave ABHD5-PLIN5 inh 0, rCAG binder 5, NOD2-RIPK2 inh -5 and PRMT1 inh 2.
For CC(/C=C/c1ccc(N(C)C)cc1)=N/N=C1/NC(=O)CC(C(=O)Nc2ccc(Cl)cc2)S1 (centres undefined) the results were TLR4 MyD88 comp 7, ABHD5-PLIN5 inh 8, TLR9-MyD88 inh 14, rCAG binder 41*, NOD2-RIPK2 inh 24*, PRMT1 inh -2, NOD2-RIPK2 conf 19, NOD2 BLA counter 32*, rCAG bind conf 41* and DNA CAG counter 14*.
For CC(=O)Nc1ccc(C(=O)OCC(=O)c2cccc([N+](=O)[O-])c2)cc1 the results were TLR4 MyD88 comp -3, ABHD5-PLIN5 inh 1, TLR9-MyD88 inh 16, rCAG binder 6, NOD2-RIPK2 inh -4 and PRMT1 inh -3.
`O=[N+]([O-])c1ccc(O)c(C=NNc2ccc(S(=O)(=O)O)cc2)c1` gave ABHD5-PLIN5 inh -6, TLR9-MyD88 inh 3, rCAG binder 5, NOD2-RIPK2 inh 1 and PRMT1 inh 5.
